The entries come from a sample that favours hits as a whole.
Pf Dd2 growth: qHTS Primary assay for Inhibitors of Plasmodium falciparum Dd2 growth in vitro. P. falciparum Dd2 growth, SYBR Green, 72 h. Potency, µM (series often up to 28.9 µM), most hits filed as inhibitors. 120,000 tested, 4.3% active; active means well fitted inhibition curve with a large enough effect; further: nearly all actives have a fitted effect of over 65% in size
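Readout: SYBR Green fluorescence, 485 nm excitation, 535 nm emission, after ~16 h lysis at 37C. Before that, Dd2-infected red cells (2.5% hematocrit) grew 72 h with compound, 29 uM top final concentration.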
Hits are given with their value; . = inactive; [ ] = remark or other dose.

SMILES | Pf Dd2 growth
CCOC(=O)c1c(C)oc2nc(C)nc(NC(C)c3ccccc3)c12 (stereo not drawn) | 10µM
O=C(C1CCC1)N1CCC(N(C(=O)C2CC2)C2CCOCC2)CC1 | .
CC(C)(Oc1nn(CC2CCOCC2)c2ccccc12)C(=O)NCC1CCOCC1 | .
CCc1nc2c(c(-c3ccc(Cl)cc3)n1)CN(Cc1ccc(OC(F)(F)F)cc1)CC2 | 8.9µM
CN(C)C(=O)C1CN(C(=O)Nc2cccc(Cl)c2F)CC12CCOCC2 (stereo not drawn) | .
O=c1c2sc3ccccc3c2n(Cc2cccc(Cl)c2)c(=O)n1Cc1ccc(F)cc1 | .
COc1ccccc1OC1(C(=O)O)CCN(C(=O)CC2C=CCC2)CC1 (stereo not drawn) | .
CS(=O)(=O)N(Cc1cccnc1)C1CN(C(=O)CC2CCCCC2)C1 | .
CCN1c2cc(C(=O)Nc3ccc(SC)cc3)ccc2C(=O)N2CCCCC21 (stereo not drawn) | .
O=C(CSc1ccccn1)NCc1cccnc1N1CCOCC1 | .
Cc1coc2c(C)c3oc(=O)c(CCC(=O)NCCc4ccc(Cl)cc4)c(C)c3cc12 | .
COc1ccc(-n2nc(C3CCCN(C(=O)Cc4ccccn4)C3)[nH]c2=O)cc1 (stereo not drawn) | .
O=c1c2cc3c(cc2n(Cc2cccc(Cl)c2)c(=O)n1Cc1nc(-c2ccccc2)no1)OCO3 | .
CCCc1ccc(CN2CCC(c3nnc(Cn4ccnc4)n3C3CC3)CC2)o1 | .
Cc1nn(Cc2ccccc2)c(C)c1[C@@H]1C=C[C@@H](NC(=O)CCC(=O)O)C1 | .
O=C(NCCN1CCOC1=O)c1cc(COc2ccccc2F)[nH]n1 | .
COc1ccc(-c2cc(C[C@H]3CNCC[C@H]3CC(=O)NC(C)C)no2)cc1 | .
CN1CCC(Oc2nccnc2N2CCOCC2)C1 (stereo not drawn) | .
CC(=O)c1ccc(NC(=O)c2nc(-c3ccccc3)n(-c3ccc(Cl)cc3)n2)cc1 | .
O=C(c1ccco1)N1CCCC(c2nn[nH]n2)C1 (stereo not drawn) | .
Cc1ncsc1-c1nc(CC2CCN(C)CC2)nn1Cc1ccccc1 | .
O=C(NC1CCCCC1)c1ccc(CSc2nc3cccnc3n2Cc2ccc(F)cc2)cc1 | .[5.79 µM]
Cc1nn(-c2ccccc2)c(C)c1[C@@H]1C=C[C@@H](NCc2ccc(F)cc2)C1 | 5µM
CC1=C[C@@H](CNC(=O)C(C)(C)C)[C@H](C(C)C)C[C@H]1CC(=O)N1CCN(c2ccccn2)CC1 | .
CCn1nccc1C(=O)NCCC1CCN(C(=O)Nc2cccc(C)c2)CC1 | .
SMILES | Pf Dd2 growth
Cc1cc(C[C@@H]2COC[C@@H]2NC(=O)c2ccc(-c3ccccc3Cl)o2)on1 | .
COc1cccc2ccc(-c3c(-c4ccccc4)ncn3CCNC(C)=O)nc12 | .
COc1ccc(-c2nc3c(c(SCC(=O)Nc4cc(C)cc(C)c4)n2)Cc2c(CO)cnc(C)c2O3)cc1 | .
CCc1ccc(S(=O)(=O)N2CCC(Oc3ncccc3C(=O)N(C)C)C2)cc1 (stereo not drawn) | .
COc1cccc(NC(=O)c2sc3nc(C)c(C(=O)Nc4ccc(C)cc4C)c(-c4ccc(C)o4)c3c2N)c1 | 11µM
COc1ccccc1Oc1ncccc1CNC(=O)c1cccnc1C | .
COC(=O)c1ccc2nc(C[C@@H]3C[C@@H](C(C)C)[C@H](CNC(=O)CCC(=O)O)C=C3C)[nH]c2c1 | .
CN1C[C@H](O)C[C@H]1c1nnc2n1CCN(C(=O)CCc1c[nH]c3ccccc13)CC2 | .
CCc1ccc(N2CC(c3noc(-c4ccco4)n3)CC2=O)cc1 (stereo not drawn) | .
COc1cncc(NC(=O)C2=NO[C@@H]3CN(Cc4ccc(O)c(Cl)c4)C[C@H]23)c1 | .
COc1ccc(C(=O)NCCC2CCN(C(=O)Nc3ccc(F)cc3)CC2)cc1OC | .
CCOc1ccc(-c2cc3nc(C4CCN(C(=O)OC(C)(C)C)CC4)c(C(=O)Nc4cccc(Cl)c4C)cn3n2)cc1 | 5µM
COc1ccccc1CNC(=O)[C@H]1CCC[C@H]1NC(=O)c1ccncc1 | .
CCc1nn(-c2ccc(OC)cc2)c(Oc2ccccc2F)c1CCC(=O)NCC1CC1 | .
COc1ccccc1N1CCN(C2CCCN(Cc3nc(C(N)=O)no3)C2)CC1 (stereo not drawn) | .
Cc1nc(-c2ccc(F)cc2)n(CC(=O)Nc2ccc(F)cc2)c(=O)c1CCO | .
O=C(C[C@@H]1CCNC[C@@H]1Cc1cc(CSc2ccccc2)on1)NC1CCCCC1 | .
CC(C)Oc1cccc2c1c(NC(=O)C1CCOCC1)nn2C | .
COc1ccc(NC(=O)c2cc(C3CC3)nc3c2c(C)nn3-c2ccccc2)cc1 | .
COCC(=O)N1CCC2(CC1)CC(N(C(=O)c1ccccc1)C1CC1)CCO2 (stereo not drawn) | .
Cc1cccc(NC(=O)N2CC(Oc3ccc(-c4nc(-c5ccccc5)no4)cc3)C2)c1 | .[5.79 µM]
CSc1ccccc1C(=O)N1CCOC(Cc2cccc(F)c2)C1 (stereo not drawn) | .
O=C(CCc1ccccc1)N(Cc1cccnc1)c1nc2c(F)cc(F)cc2s1 | 10µM
Cc1oc(C(O)c2ccccc2)nc1C(=O)Nc1ccc(C(=O)Nc2ccccc2)cc1 (stereo not drawn) | .
CCCCN(C)C(=O)c1csc(N2CCN(c3ccccc3)CC2)n1 | 11µM
SMILES | Pf Dd2 growth
CCOc1ccc(-c2cc(C(=O)N3CCN(c4cccc(C)c4)C(C)C3)c3ccccc3n2)cc1 (stereo not drawn) | .
COCCC(=O)N1CCCCCCNC(=O)CC1c1ccccc1 (stereo not drawn) | .
CCOc1ccccc1NC(=O)c1c(NC(=O)c2ccccc2)sc2c1CCCC2 | .
CCOC(=O)c1c(NC(=O)COc2cccc(C)c2C)sc2c1CCCCC2 | .
COCCN1C(=O)c2ccccc2C(C(=O)Nc2ccc3[nH]ccc3c2)C12CCCC2 (stereo not drawn) | 11.2µM
CCc1ccc2nc(N(Cc3cccnc3)C(=O)c3ccc(C#N)cc3)sc2c1 | 8.9µM
Cc1nc(N2CCCC2)c2c(C(=O)Nc3cccc(Cl)c3)c(C)oc2n1 | .
COc1cccc(CN2Cc3nc(N(C)c4ccccc4)ccc3OCC2=O)c1 | .
Cc1ccc(NC(=O)CCS(=O)(=O)c2cc(Br)cc3c2N(C(=O)C2CC2)CC3)cc1 | 1µM
CCOC(=O)C1=C(C)N=C2SC=C(CC(=O)NC3CC3)N2C1c1cccc(OC)c1OC (stereo not drawn) | .
CCOC(=O)Cn1c(=O)n(-c2ccccc2OC)c2nc(-c3ccccc3C)nc(C(N)=O)c21 | 10µM
COCCN1C(=O)[C@H]2CN(Cc3ccccc3C(F)(F)F)C[C@H]2C1=O | .
O=c1cc(N2CCOCC2)oc2c(-c3ccccc3)nccc12 | .
COc1cc(F)ccc1-c1ccnc2ncnn12 | .
CC(=O)NC1CC2(CCN(C(=O)CCC(=O)OC(C)(C)C)CC2)Oc2ccccc21 (stereo not drawn) | .
CO[C@H]1C(=O)N(C(C)C)[C@H]1C1CCN(C(=O)c2cccc(C#N)c2)CC1 | .
Cn1cc(CN2C[C@@H]3C[C@H](C2)c2ccc(NC(=O)COc4ccccc4)c(=O)n2C3)c2ccccc21 | .
CN(C)c1ccc(CN2C[C@H](O)C[C@H]2c2nc(-c3ccc(C(F)(F)F)cc3)no2)cc1 | .
CCCNC(=O)NC[C@@H]1C=C(C)[C@H](Cc2nc3ccc(OC)cc3[nH]2)C[C@H]1C(C)C | 10µM
CCOC(=O)C1=C(C)N=C2SC=C(CC(=O)Nc3cccc(OC)c3)N2C1c1cccc(OC)c1 (stereo not drawn) | 11µM

Source: PubChem BioAssay
